Hits are enriched below; roughly 4.8% of the tested compounds scored in any of these assays.
ssDAF-12 act: S. stercoralis DAF-12 activation, primary screen | activation, % at 6.8 µM | hit rate 1% among 370,000 | AID 652126 | HEK293 ssDAF-12/GRIP1 lit1-tk-luc reporter, luminescence; % of 3 µM dafachronic acid response;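 active = activation above the mean over all tested compounds plus 3 SD, cut at about 0.9% in these data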;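 note: 0% = DMSO-only wells and 100% = 3 µM delta7-dafachronic acid wells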
DAX1 inh-1: inhibits human nuclear receptor DAX1. AID 504766. inhibition, % at 6.75 µM. hit rate 0.99% among 340,000. HEK293 Gal4-DAX1 luciferase reporter, luminescence;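 active = inhibition above the mean over all tested compounds plus 3 SD, cut at about 4.2% in these data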;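 note: 0% = DAX1-transfected cells with DMSO and 100% = empty-vector control cells with DMSO; inhibition shows as a rise in luminescence from relieved DAX1 repression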
Target sequence (P51843 207-470 limits assumed): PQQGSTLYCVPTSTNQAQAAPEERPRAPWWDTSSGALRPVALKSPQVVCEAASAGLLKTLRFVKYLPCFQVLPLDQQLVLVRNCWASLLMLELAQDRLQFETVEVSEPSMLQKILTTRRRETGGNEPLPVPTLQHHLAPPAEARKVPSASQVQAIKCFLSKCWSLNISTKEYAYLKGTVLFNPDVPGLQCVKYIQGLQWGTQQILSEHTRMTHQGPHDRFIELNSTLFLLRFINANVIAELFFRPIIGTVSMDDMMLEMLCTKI
hgDAF-12 ag: hgDAF-12 agonism, primary luciferase screen. HEK293 GAL4-hgDAF12 UAS-luciferase reporter, agonist luminescence; normalized to butyrate control. hit rate 1.8% among 370,000. activation, % at 6.8 µM;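 active = activation above a cutoff set at the mean of all screened compounds plus 3 SD, cut at about 10% in these data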;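 note: 0% = DMSO wells and 100% = sodium butyrate wells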
DAX1 inh-2: inhibitors of DAX1 repression of SF-1 activated StAR promoter; HEK293T StAR-luciferase reporter, SF-1/DAX-1 repression relief; inhibition, % at 6.8 µM; hit rate 1.1% among 370,000; AID 652010;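 active = inhibition above the mean over all tested compounds plus 3 SD, cut at about 3.6% in these data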;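 note: 0% = DAX-1 cells with DMSO and 100% = cells lacking DAX-1 with DMSO; higher inhibition means more luminescence from relief of DAX-1 repression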
SMARCA2 act: activators of SMARCA2 function. AID 652017. activation, % at 9.1 µM. MG213 cells, MMTV-luciferase reporter, dexamethasone, overnight. hit rate 1% among 370,000; in the data active = activation above about 7.8%;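 note: 0% = vehicle wells and 100% = reference activator wells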
hcDAF12 agonist: H. contortus DAF-12 activation, primary screen. activation, % at 6.8 µM. AID 652067. HEK293 hcDAF-12 lit1-tk-luc reporter, luminescence; 0% DMSO, 100% Δ7-dafachronic acid. hit rate 1.4% among 370,000;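 active = activation above the mean of all tested compounds plus 3 SD, cut at about 5.5% in these data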;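 note: 100% = response to 3 µM Δ7-dafachronic acid high control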
Active calls of the source: *; · = not tested or not shown.

SMILES | ssDAF-12 act | DAX1 inh-1 | hgDAF-12 ag | DAX1 inh-2 | SMARCA2 act | hcDAF12 agonist
Cc1csc(NC(=O)c2ccc(Cl)nc2)n1 | 0 | 2 | 7 | 0 | 6 | 3
O=C(Nc1ccc(F)cc1)c1cc2ccccc2o1 | 1.6* | 4.3* | 10 | 1 | 3 | 6.5*
CN(C)S(=O)(=O)c1ccc(C(=O)Nc2nc3ccccc3[nH]2)cc1 | -1 | 6.7* | 8 | 3 | 5 | 1
COc1ccc(CNC(=O)Nc2nc(C(N)CCc3ccccc3)cs2)cc1 (stereo not drawn) | -2 | · | 1 | 0 | -3 | -2
CNC(=O)CC1C(=O)N(Cc2ccccc2)C(=S)N1NC(=O)c1cccc(F)c1 (stereo not drawn) | 1.2* | -1 | 2 | 0 | -1 | -3
CC(C)c1cc(C(=O)N(C2CCCCC2)C2CCCCC2)no1 | 0 | · | 4 | -1 | 0 | -1
O=C(O)C1Cc2ccccc2CN1C(=O)c1ccccc1 (stereo not drawn) | -1 | 1 | -2 | 0 | 1 | 0
COc1ccc(-c2nnc(NC(=O)c3c(OC)cccc3OC)s2)cc1 | -1 | 0 | 0 | -1 | -2 | -1
O=c1c(Cl)c(N2CCOCC2)cnn1-c1nc2ccccc2[nH]1 | -1 | 3 | 5 | 4.2* | 7 | 2
O=C(CNS(=O)(=O)c1cccc(Cl)c1)Nc1ccc(-c2nc3ccccc3s2)cc1 | 0 | 2 | 11* | 2 | -1 | 3
COc1ccc2[nH]c(C(=O)Nc3ccc(C)c(F)c3)cc2c1 | 0 | 1 | 3 | 0 | 4 | -1
CCOC(=O)Cn1cc(CN2CCS(=O)(=O)N(Cc3ccc(OC)cc3)C(C(=O)OC)C2)nn1 (stereo not drawn) | -1 | · | -1 | 0 | -2 | -2
O=Cc1ccccc1OCc1ccc2c(c1)OCO2 | 0 | 4.5* | 10 | 1 | -1 | 5
Cc1ccc(S(=O)(=O)N(C)CC(=O)N2CCN(Cc3ccccc3)CC2)cc1 | -1 | 5.0* | -2 | -1 | -2 | 1
CC1NC(=O)c2cc3ccccc3cc2-n2c1nc1ccc(F)cc1c2=O (stereo not drawn) | 0 | 1 | 2 | 0 | 7 | 6.2*
O=C(/C=C\c1ccco1)c1ccc(NC(=O)c2ccco2)cc1 | -1 | 0 | 11* | 1 | 7 | 1
O=C(CSc1nc2ncccc2[nH]1)NCc1ccccc1 | -1 | 4.7* | 0 | -1 | 0 | -2
COc1ccc(-c2nc3c4ccccc4ccn3c2Cc2ccc(C)cc2)cc1OC | 0 | · | 3 | -2 | 4 | 6.3*
CC(CN1CCOCC1)OC(=O)COc1ccc(F)cc1 (stereo not drawn) | -1 | 1 | 0 | 0 | -1 | -1
COc1ccc(S(=O)(=O)n2c(C)nc3ccccc32)cc1C | 0 | 0 | 12* | 0 | 4 | 4
CCOC(=O)/C=C/c1ccc2oc3ccccc3c(=O)c2c1 | 2.0* | 1 | 7 | 1 | 8 | 5
Cc1ccc(NC(=O)CCNC(=O)c2ccc([N+](=O)[O-])cc2)cc1C | -1 | 0 | -2 | -1 | -1 | -2
Cc1csc(-c2nc3ccccc3n2C(C)c2nc3ccccc3[nH]2)c1 (stereo not drawn) | 0 | · | -1 | 1 | -5 | 5.7*
O=C(N/N=C/c1ccccn1)c1cccs1 | 1.5* | 4 | 9 | 0 | 0 | 4
Cc1nn(-c2ccccc2)c2sc(C(=O)N3CCOCC3)cc12 | 1.3* | 2 | 9 | 2 | 5 | 6.5*
SMILES | ssDAF-12 act | DAX1 inh-1 | hgDAF-12 ag | DAX1 inh-2 | SMARCA2 act | hcDAF12 agonist
O=C(CC[C@H]1O[C@@H](n2ccc(=O)[nH]c2=O)[C@H](O)[C@@H]1O)NCc1cccc2ccccc12 | -2 | · | -1 | 0 | 2 | -2
O=[N+]([O-])c1ccc(S(=O)(=O)NCC2COc3ccccc3O2)cc1 (stereo not drawn) | 0 | 1 | 0 | 1 | 0 | 3
CNC(=O)NNC(=O)c1csc(Cc2c(Cl)sc3ccc(Cl)cc23)n1 | 0 | 2 | -1 | 0 | -5 | -1
OC(c1ccccc1)(c1ccccc1)C1CCN(CCCNc2ccc(Cl)cc2Cl)CC1 | -2 | · | -2 | 0 | -3 | -2
COc1cc(C)ccc1OCc1cc(C(=O)N2CCCCCC2)no1 | 0 | 0 | 2 | 2 | 1 | 1
CCCCN1CCc2c(c3ccccc3n2Cc2ccccc2)C1 | -1 | -1 | 2 | 1 | -1 | 0
O=C(Nc1c(-c2ccccc2)[nH][nH]c1=O)c1ccc(Br)cc1 | -1 | · | -1 | 0 | -3 | -2
CC(C)NC(=S)N/N=C1\CCCc2ccccc21 | -1 | 1 | 0 | -1 | -3 | 1
COc1cc(CN2C[C@@H](CO)O[C@@H](n3cnc4c(NCc5ccco5)ncnc43)C2)cc(OC)c1OC | -1 | · | 0 | 0 | -3 | -1
Cc1ccc(-c2nnn(CC(=O)N(CC(=O)NC3CCCCC3)c3cccc(F)c3)n2)o1 | -1 | -1 | 0 | 0 | 0 | -1
CCCC1(CCC)NC(=O)N(CC(=O)Nc2ccc(Cl)c(S(=O)(=O)N3CCOCC3)c2)C1=O | -1 | 0 | -2 | 0 | -8 | -2
O=C(CSc1cccs1)Nc1ccc(Cl)cc1 | -1 | 4.9* | 4 | 0 | 2 | 2
COc1cc(NC(=O)c2nnn(Cc3ccc(SC)cc3)c2N)cc(OC)c1 | -2 | 4.2* | 6 | 0 | 2 | 0
CCN1CCN(C(=O)c2cc3sccc3n2CC(=O)c2ccccc2)CC1 | 1.2* | 0 | 0 | 2 | -3 | 2
COC(=O)c1cc(S(=O)(=O)N2CCCCC2)c[nH]1 | -1 | 0 | 0 | 0 | -3 | 1
CC1=C(C)CC(C(=O)NCc2c(F)cccc2Cl)C(C(=O)O)C1 (stereo not drawn) | · | 0 | · | · | · | ·
COC(=O)c1ccc(/C=C/c2ccc3cccc(OC(C)=O)c3n2)cc1 | 0 | 1 | 12* | 3 | 5 | 2
COc1ccc(NC(=O)/C=C/C(=O)O)cc1Cl | -1 | 1 | 1 | 1 | -1 | -1
O=C(CCC1CCCC1)NCCCNC(=O)CCC1CCCC1 | 0 | 0 | 5 | 0 | -1 | 5.9*
CCCNC(=O)CS(=O)(=O)c1ccccc1 | -1 | 0 | -2 | 0 | 2 | -2
CC(C)C(OC(=O)CN1C(=O)c2ccccc2C1=O)C(=O)NC1CCCCC1 (stereo not drawn) | -1 | 1 | 0 | 0 | -2 | -2
O=C(NCCc1ccc(F)cc1)c1cc2ccccc2oc1=O | -1 | 4.3* | -1 | 0 | 0 | 3
CSc1nc2ccc(NC(=O)c3cc4ccccc4o3)cc2s1 | 0 | 3 | 12* | 3 | 7 | 2

Screening results deposited in PubChem BioAssay by The Scripps Research Institute Molecular Screening Center.
